# Screening results: PubChem BioAssay, The Scripps Research Institute Molecular Screening Center
# Most compounds without a hit are left out; they make up all but 3.5% or so of the library.
# GPR151 ag = human GPR151 activation | PathHunter beta-arrestin GPR151 cells, luminescence | activation, % at 11.2 µM | 1% of 650,000 active | AID 1508602; in the data active = activation above about 4.9%;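 also: 0% = median of compound wells and 100% = cells with positive control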
# FBW7 act = human FBW7 E3 ligase activation, primary screen. normalized activity (activation), % at 26.1 µM. AlphaScreen FBW7–phospho-cyclin E peptide binding, activator screen. AID 1259310. 0.13% of 650,000 active; in the data active = normalized activity above about 1.9%;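 also: purified mutant Fbw7 with reduced substrate affinity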
# Target sequence (Q969H0 whole entry, looked up): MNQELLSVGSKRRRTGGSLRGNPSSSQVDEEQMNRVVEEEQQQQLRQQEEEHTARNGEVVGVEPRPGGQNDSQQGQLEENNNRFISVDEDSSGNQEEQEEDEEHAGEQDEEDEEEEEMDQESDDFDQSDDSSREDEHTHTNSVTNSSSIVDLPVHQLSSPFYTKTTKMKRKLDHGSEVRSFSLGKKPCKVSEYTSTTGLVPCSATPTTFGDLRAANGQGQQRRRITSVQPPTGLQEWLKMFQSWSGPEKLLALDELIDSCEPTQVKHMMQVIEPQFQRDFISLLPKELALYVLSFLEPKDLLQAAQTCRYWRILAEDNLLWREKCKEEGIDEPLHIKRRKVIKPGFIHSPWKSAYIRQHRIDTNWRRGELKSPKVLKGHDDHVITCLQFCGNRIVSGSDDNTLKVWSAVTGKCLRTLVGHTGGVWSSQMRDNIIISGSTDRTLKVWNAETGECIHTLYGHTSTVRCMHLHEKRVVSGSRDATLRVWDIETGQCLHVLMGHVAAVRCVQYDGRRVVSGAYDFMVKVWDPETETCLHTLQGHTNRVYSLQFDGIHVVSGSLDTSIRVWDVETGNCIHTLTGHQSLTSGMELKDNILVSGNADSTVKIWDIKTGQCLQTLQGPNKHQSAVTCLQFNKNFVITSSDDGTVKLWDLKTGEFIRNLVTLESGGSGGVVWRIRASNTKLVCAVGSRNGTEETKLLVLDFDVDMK
# MITF inh = human MITF inhibition, primary screen; 0.91% of 650,000 active; inhibition, % at 2.6 µM; O75030; AID 1259374; AlphaScreen MITF homodimerization, bead proximity signal; in the data active = inhibition above about 50%;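 also: 0% = vehicle wells with protein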
# TEAD-YAP inh = TEAD-YAP interaction inhibition; HEK-TIYL cells, TEAD-Gal4/YAP UAS-luciferase luminescence; inhibition, % at 9.12 µM; 1.4% of 640,000 active; in the data active = inhibition above about 32%;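 also: 0% = median of test compound wells and 100% = reference inhibitor wells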
# MITF confirm = confirmation of human MITF inhibitors. AlphaScreen MITF homodimerization, biotin/His-MITF beads. AID 1259372. shares compounds with MITF inh. inhibition, % at 2.6 µM. 16% of 4,700 active;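 active = inhibition above a cutoff derived from the DMSO control wells, cut at about 28% in these data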;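 also: 0% = MITF dimer wells with DMSO only; inhibitors lower the bead chemiluminescence by keeping MITF from dimerizing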
# AlphaScreen DR = counter-screen: compounds optically interfering with AlphaScreen; 6% of 480 active; shares compounds with MITF inh; AlphaScreen optical interference counterscreen, cell-free; IC50, µM; call rule not given here
# AS interf ctr = optically interferes with AlphaScreen signal; shares compounds with MITF inh; LysRS AlphaScreen counterscreen, signal interference, triplicate; inhibition, % at 2.6 µM; 7.6% of 4,700 active;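 active = inhibition above a cutoff derived from the DMSO control wells, cut at about 30% in these data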
# GPR151 conf act = confirmation of human GPR151 activators | 6,700 tested, under 10 active | AID 1508609 | shares compounds with GPR151 ag | activation, % at 11.2 µM | GPR151 PathHunter beta-arrestin cells, luminescence, 90 min; % of EA-reagent control over plate median;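 active = mean percent activation across replicates above the confirmation screen cutoff of 4.91%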
# GPR119 counter = activates human GPR119 in a GPR151 counter-screen; shares compounds with GPR151 ag; activation, % at 11.2 µM; 0.3% of 6,700 active; GPR119 PathHunter beta-arrestin cells, luminescence, 90 min; 0 = compound-well median, 100 = enzyme-acceptor control;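 active = mean percent activation in the counterscreen above 29.09%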;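 also: counterscreen on off-target GPR119 to flag nonselective hits from the GPR151 activator screen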
# * = called active by the depositor; nt = no result shown; ! = not active in a repeat.
SMILES,GPR151 ag,FBW7 act,MITF inh,TEAD-YAP inh,GPR151 conf act,GPR119 counter,others
c1ccc2c(N3CCNCC3)cccc2c1,4.4,-0.1,-16.4,2.2,nt,nt,
CN1C(=O)NC(=O)/C(=C/c2ccc(-c3ccccc3[N+](=O)[O-])o2)C1=O,5.0*,-0.1,0.9,4.0,-1.3,-14.3,
COc1cccc(OC)c1C1=NCC(=O)Nc2c1oc1ccc(Br)cc21,5.7*,0.0,5.4,58.3*,-0.5,-3.8,
CSc1ccc(CN2CCN(Cc3ccc(F)cc3)CC2)cc1,5.2*,-0.4,77.6*,10.2,-0.3,-5.0,MITF confirm=3.0;AS interf ctr=-0.5
CN(C)[C@@H]1C(=O)C(C(N)=O)=C(O)[C@@]2(O)C(=O)C3=C(O)c4c(O)cccc4[C@@](C)(O)[C@H]3[C@H](O)[C@@H]12,7.4*!,-0.3,64.4*,-2.0,0.2,-0.4,MITF confirm=62.1*;AlphaScreen DR=4.4*!;AS interf ctr=31.2*!
O=c1[nH]c(=S)[nH]c(O)c1C1=NCCC1,0.6,0.6,-19.3,1.8,nt,nt,
COc1ccccc1N1CCN(Cc2ccc(F)cc2)CC1,0.3,0.1,9.4,-2.6,nt,nt,
CCCCOC(=O)C1=C(N)OC(C)=C(C(=O)OCCOC)C12C(=O)Nc1ccccc12 (centres undefined),5.3*,0.0,1.1,6.5,0.3,2.3,
C=CCN1C(=O)/C(=C\c2ccc(C)o2)C(=O)NC1=S,-1.4,0.0,4.4,-6.4,nt,nt,
O=c1c2ccccc2nc(/C=C/c2ccc3c(c2)OCO3)n1-c1ccccc1O,8.9*,0.0,11.2,-6.1,0.5,-5.4,
COc1ccc(/C=C/c2nc3ccccc3c(=O)n2-c2cccc([N+](=O)[O-])c2)cc1,-0.6,0.2,9.6,2.6,nt,nt,
Cc1ccccc1NC(=O)C1C(C)(C)C1(C)C,9.3*,0.0,0.0,5.7,0.3,7.4,
COc1ccc(CN2CCN(Cc3ccccc3)CC2)c(O)c1,0.8,-0.1,11.0,-3.1,nt,nt,
CCOc1ccc(C2SCC(=O)Nc3c2c(=O)[nH]n3C(CC)CC)cc1 (centres undefined),7.1*,0.2,7.6,0.2,-0.3,-15.0,
CCSc1nc2ccccc2c(=O)n1-c1ccccc1OC,-0.4,0.1,14.3,-1.1,nt,nt,
Oc1ccc(CN2CCN(c3ccc(Cl)cc3)CC2)cc1,2.4,-0.4,11.4,-3.1,nt,nt,
CC(=O)NC1(c2ccccc2)CC(C)N(C)CC1C (centres undefined),5.0*,-0.1,-27.5,6.8,-0.3,6.9,
COc1ccc2[nH]c3c(c2c1)CCN=C3C,5.6*,-0.3,-8.2,nt,-0.2,6.1,
NC1=Nc2ccccc2Sc2ccccc21,5.3*,-0.1,-0.8,-26.9,-0.1,9.0,
CN1CCC(N(C)c2ccc(N3C(=O)C4C5C=CC(C5)C4C3=O)cc2[N+](=O)[O-])CC1 (centres undefined),0.0,-0.1,-2.7,3.8,nt,nt,
COc1ccc(CN2CCN(Cc3cccc(C)c3)CC2)cc1,-1.6,-0.5,31.4,4.0,nt,nt,
O=C(Cn1ccc2ccccc21)N1CC2CC(C1)c1cccc(=O)n1C2 (centres undefined),-0.4,0.3,9.3,6.0,nt,nt,
C=C(C)[C@H]1CN[C@H](C(=O)O)[C@H]1CC(=O)O,7.6*!,0.3,-3.3,-2.6,-0.4,-0.9,
COc1ccc(C(=O)C2CCCN(C)C2)c(OC)c1 (centres undefined),5.0*,0.0,35.1,2.7,0.0,-9.6,
COc1ccc(C(=O)O)cc1OC,5.7*,-0.1,-16.6,-7.8,-0.1,5.9,
SMILES,GPR151 ag,FBW7 act,MITF inh,TEAD-YAP inh,GPR151 conf act,GPR119 counter,others
COc1cc(OC)c(C2NCc3ccccc3-n3cccc32)cc1OC (centres undefined),-1.4,-0.1,12.7,-2.7,nt,nt,
Cc1c(N=Nc2c(O)[nH]c(=S)[nH]c2=O)c(=O)n(-c2ccccc2)n1C,15.2*,-0.2,91.5*,-9.0,0.8,4.2,MITF confirm=36.0*;AS interf ctr=100.3*
Cc1ccc(/C=C2/C(=O)NC(=O)N(C)C2=O)cc1,-0.2,-0.1,-1.4,-6.0,nt,nt,
CCn1c(C)c(C2=CCNCC2)c2ccccc21,-1.3,-0.2,18.7,3.1,nt,nt,
O=c1cccc2n1CC1CC2CN(CC2CCCCC2)C1 (centres undefined),0.2,-0.3,-10.8,-12.7,nt,nt,
NP(=O)(Oc1ccc(Cl)cc1)Oc1ccc(Cl)cc1,6.3*,0.2,15.8,6.5,2.2,9.7,
CN1C2CCC1CC(OC(=O)C(c1ccccc1)c1ccccc1)C2 (centres undefined),5.1*,0.9,22.3,-6.2,0.6,0.7,
COc1cccc(CCNCc2cc(OC)c(OC)cc2[N+](=O)[O-])c1,8.4*,0.0,25.4,5.6,-0.3,-5.9,
CCN(CC(=O)Nc1ccc(C#N)c(Cl)c1)CC(=O)Nc1c(F)cccc1F,3.1,0.0,3.6,-0.3,nt,nt,
CCCCOC(=O)c1ccccc1C(=O)OCCCC,5.9*!,0.1,-15.4,0.1,1.4,2.3,
CCN1CC2(COC)CC[C@H](O)C34C5C[C@@H]6C(OC)C[C@@](O)(C5[C@H]6OC(C)=O)[C@@H](CC23)[C@@H]14 (some centres undefined),5.4*,0.0,-1.4,2.5,-0.3,7.8,
C=CCOC(=O)C1=C(C)OC(N)=C(C#N)C12C(=O)N(CC(=O)OCC)c1ccccc12 (centres undefined),-0.3,0.0,7.8,3.7,nt,nt,
NC(=O)OCCCc1ccccc1,1.6,0.0,-3.8,-9.8,nt,nt,
C[C@H]1C/C=C/[C@H]2[C@@H]3O[C@]3(C)[C@@H](C)[C@H]3[C@H](Cc4ccccc4)NC(=O)[C@]32OC(=O)O/C=C/[C@](C)(O)C1=O,11.1*,0.1,12.1,-1.6,0.1,-4.8,
